{
  "source": "PubChem BioAssay AID2284162",
  "about": "(EPA ToxCast)",
  "note": "The source made the active and inactive calls. The calls were made as follows: active = hit-call score of the fitted dose curve at least 0.9, where 1 is the maximum; inactive = score below 0.9.",
  "data": [
    {"biological_target": "human Histamine Receptor H1, HRH1 (gene 3269) (UniProt P35367)", "sequence (P35367 whole entry, looked up)": "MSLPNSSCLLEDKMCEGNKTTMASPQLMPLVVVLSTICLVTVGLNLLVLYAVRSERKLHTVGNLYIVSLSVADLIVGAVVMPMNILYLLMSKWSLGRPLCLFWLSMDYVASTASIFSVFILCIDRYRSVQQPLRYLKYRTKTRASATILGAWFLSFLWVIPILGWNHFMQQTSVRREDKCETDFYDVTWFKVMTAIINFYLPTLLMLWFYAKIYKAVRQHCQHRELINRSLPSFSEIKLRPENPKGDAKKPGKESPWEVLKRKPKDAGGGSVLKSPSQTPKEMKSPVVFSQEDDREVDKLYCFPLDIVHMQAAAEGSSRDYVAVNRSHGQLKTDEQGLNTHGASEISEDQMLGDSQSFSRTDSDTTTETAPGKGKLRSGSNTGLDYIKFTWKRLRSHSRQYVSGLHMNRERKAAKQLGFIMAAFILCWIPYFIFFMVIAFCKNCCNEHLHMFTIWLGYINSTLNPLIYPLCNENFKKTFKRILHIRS", "assay": "ERF_FR_GPCR_hHRH1: Eurofins (ERF) G Protein-Coupled Receptor (GPCR) Radioligand Binding LeadHunter Assay for human Histamine Receptor H1 Antagonism, conducted at France lab site", "procedure": "ERF_FR_GPCR_hHRH1 is a biochemical, single-readout assay that uses extracted gene-proteins in a cell-free assay. Measurements were taken 1 hour after chemical dosing in a 96-well plate. See H1 Human Histamine GPCR Binding (Antagonist Radioligand) Assay, Cerep.ERF_FR_GPCR_hHRH1 is an assay component calculated from the ERF_FR_GPCR_hHRH1 assay. It is designed to measure radioligand binding using a type of binding reporter as detected by scintillation counting with radiometry technology.Data from the assay component ERF_FR_GPCR_hHRH1 was analyzed at the assay endpoint, ERF_FR_GPCR_hHRH1, in the positive analysis fitting direction relative to DMSO as the negative control and baseline of activity. Using a type of binding reporter, loss-of-signal activity can be used to understand changes in binding as they relate to gene HRH1. To generalize the intended target to other relatable targets, this assay endpoint is annotated to the gpcr intended target family, where the subfamily is histamine.\nHuman cells are incubated for 60 minutes at room temprature with [3H]pyrilamine ligand (1 nM) and Pyrilamine as control inhibitor. Test Sample Requirements: Minimum for 1) Screen: 60 ul of 10 mM stock -OR- 1 mg (pre-weighed) for 10 uM final testing. 2) Dose Response: 90 ul of 10 mM stock -OR- 1 mg (pre-weighed) for a top concentration at 10 uM.", "values": [
      {"compound": "O=C(/C=C/c1ccc(O)cc1)CC(=O)/C=C/c1ccc(O)cc1", "AC50": "1460 nM (active)"}
    ]}
  ]
}
